According to PubChem BioAssay:
Calls of active or inactive are those of the source.

Tests used:
[1] = system: Human papillomavirus type 1a protein E7 (residues 44-93); test: HPV1a E7 fragment binders on microarrays, primary screen, biochemical, small-molecule microarray, residues 44-93, 635 nm fluorescence (AID 1108); conditions: small-molecule microarray binding, fluorescence 635 nm; higher = more signal;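 further: E7 fragment applied at 1 µg/mL in TBST for 1 h at 4 C; score combines spot fluorescence with its signal to noise ratio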
[2] = modulators of HCV replicon luciferase signal, primary screen, HCV replication inhibitor project, Huh7 cells, luciferase reporter (AID 1109); conditions: 48 h, higher = more signal;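 further: huh7 hepatoma cells harbouring a luciferase neomycin HCV replicon reporter; luciferase luminescence as measure of HCV replicon replication; test concentration not given here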
[3] = target: Left-right determination factor 2 (Homo sapiens) (UniProt O00292); test: LEFTY2 binders on small-molecule microarrays, primary screen, biochemical, small-molecule microarray, 635 nm fluorescence scan (AID 1110); conditions: LEFTY2 binding, higher = more signal
Chain of Left-right determination factor 2 (Homo sapiens) (O00292 whole entry, looked up): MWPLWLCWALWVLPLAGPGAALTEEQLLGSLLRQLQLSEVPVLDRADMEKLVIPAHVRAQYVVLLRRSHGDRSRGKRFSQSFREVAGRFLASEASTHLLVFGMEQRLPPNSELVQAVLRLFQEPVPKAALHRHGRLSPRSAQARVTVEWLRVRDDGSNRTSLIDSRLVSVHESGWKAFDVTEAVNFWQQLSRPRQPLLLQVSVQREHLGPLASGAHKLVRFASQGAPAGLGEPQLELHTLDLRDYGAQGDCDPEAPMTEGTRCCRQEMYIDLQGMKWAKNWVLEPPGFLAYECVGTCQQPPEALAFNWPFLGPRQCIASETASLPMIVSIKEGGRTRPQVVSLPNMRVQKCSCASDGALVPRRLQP

[4] = target: Calmodulin-1 (Homo sapiens) (UniProt P0DP23); test: CALM1 binders on microarrays, EGTA buffer, profiling panel, biochemical, small-molecule microarray, Cy5-labelled CALM1 (AID 1111); conditions: Cy5-CALM1 binding fluorescence, higher = more signal;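 further: labelled calmodulin applied in Tris saline Tween buffer holding calcium plus EGTA and DTT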
[5] = target: Calmodulin-1 (Homo sapiens) (UniProt P0DP23); test: calcium-bound CALM1 binders on microarrays, profiling panel, artefact control for SMM control-protein annotation, biochemical, small-molecule microarray, Cy5-labelled CALM1, plus calcium (AID 1112); conditions: Cy5-CALM1 binding fluorescence, higher = more signal;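 further: score merges spot fluorescence with signal to noise from triplicate slides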
[6] = small-molecule microarray binders of probe aWnt5a, primary screen, biochemical, biotinylated probe, 635/667 nm fluorescence (AID 1113); conditions: higher = more signal;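 further: score merges 667 nm fluorescence intensity with signal-to-noise per printed feature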
[7] = small-molecule microarray binders of probe aShh, primary screen, biochemical, biotinylated probe, 635/667 nm fluorescence (AID 1114); conditions: higher = more signal;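 further: probe is biotin-labelled aShh protein from a stem cell growth factor screen; measures binding of labelled protein to compounds printed on the slide; score merges feature fluorescence at 667 nm with signal-to-noise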
[8] = small-molecule microarray binders of probe aNog, primary screen, biochemical, biotinylated probe, 635/667 nm fluorescence (AID 1115); conditions: higher = more signal;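 further: probe is biotinylated aNog protein used at 0.15 µg/mL for 1 h at 4 C; z-score combines 667 nm fluorescence of each spot with its signal to noise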
[9] = target: Torsin-1A-interacting protein 1 (Homo sapiens) (UniProt Q5JTV8); test: LAP1 binders from COS7 cell lysate, primary screen, small-molecule microarray, 635/667 nm fluorescence (AID 1116); conditions: COS7-hLAP1 lysate binding, 635 nm fluorescence, higher = more signal
Chain of Torsin-1A-interacting protein 1 (Homo sapiens) (Q5JTV8 whole entry, looked up): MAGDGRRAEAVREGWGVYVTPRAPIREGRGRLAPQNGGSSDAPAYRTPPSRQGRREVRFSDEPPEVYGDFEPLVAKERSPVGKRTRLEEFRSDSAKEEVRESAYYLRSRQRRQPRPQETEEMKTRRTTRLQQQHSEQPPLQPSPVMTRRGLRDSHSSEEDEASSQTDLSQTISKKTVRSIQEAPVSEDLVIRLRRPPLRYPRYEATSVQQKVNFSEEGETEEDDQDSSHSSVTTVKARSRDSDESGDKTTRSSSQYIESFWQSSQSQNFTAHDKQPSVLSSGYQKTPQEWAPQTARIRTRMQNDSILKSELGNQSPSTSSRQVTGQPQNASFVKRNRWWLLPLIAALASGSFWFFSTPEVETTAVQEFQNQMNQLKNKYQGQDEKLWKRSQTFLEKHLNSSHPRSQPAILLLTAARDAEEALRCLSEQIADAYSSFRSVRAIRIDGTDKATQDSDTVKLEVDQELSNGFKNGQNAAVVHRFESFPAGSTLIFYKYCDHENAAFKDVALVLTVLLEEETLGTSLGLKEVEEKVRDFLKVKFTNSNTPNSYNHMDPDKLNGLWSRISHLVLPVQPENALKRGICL

[10] = target: Alpha-bungarotoxin (Bungarus multicinctus) (UniProt P60615); test: alpha-bungarotoxin binders on microarray, profiling panel, artefact control for SMM control protein annotation, biochemical, small-molecule microarray, Alexa647 label, 635/667 nm fluorescence (AID 1117); conditions: alpha-BTX-A647 binding fluorescence, higher = more signal
Chain of Alpha-bungarotoxin (Bungarus multicinctus) (P60615 whole entry, looked up): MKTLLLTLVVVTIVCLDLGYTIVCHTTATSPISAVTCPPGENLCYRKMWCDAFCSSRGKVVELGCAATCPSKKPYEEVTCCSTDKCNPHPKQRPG

Albumin (Bos taurus) = Albumin (Bos taurus) (UniProt P02769); test: bovine serum albumin binders on microarray, profiling panel, artefact control for SMM control protein annotation, biochemical, small-molecule microarray, Alexa647 label, 635/667 nm fluorescence (AID 1118); conditions: BSA-A647 binding, fluorescence 635 nm, higher = more signal;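 further: score merges 667 nm emission intensity and signal-to-noise per printed compound spot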
Chain of Albumin (Bos taurus) (P02769 whole entry, looked up): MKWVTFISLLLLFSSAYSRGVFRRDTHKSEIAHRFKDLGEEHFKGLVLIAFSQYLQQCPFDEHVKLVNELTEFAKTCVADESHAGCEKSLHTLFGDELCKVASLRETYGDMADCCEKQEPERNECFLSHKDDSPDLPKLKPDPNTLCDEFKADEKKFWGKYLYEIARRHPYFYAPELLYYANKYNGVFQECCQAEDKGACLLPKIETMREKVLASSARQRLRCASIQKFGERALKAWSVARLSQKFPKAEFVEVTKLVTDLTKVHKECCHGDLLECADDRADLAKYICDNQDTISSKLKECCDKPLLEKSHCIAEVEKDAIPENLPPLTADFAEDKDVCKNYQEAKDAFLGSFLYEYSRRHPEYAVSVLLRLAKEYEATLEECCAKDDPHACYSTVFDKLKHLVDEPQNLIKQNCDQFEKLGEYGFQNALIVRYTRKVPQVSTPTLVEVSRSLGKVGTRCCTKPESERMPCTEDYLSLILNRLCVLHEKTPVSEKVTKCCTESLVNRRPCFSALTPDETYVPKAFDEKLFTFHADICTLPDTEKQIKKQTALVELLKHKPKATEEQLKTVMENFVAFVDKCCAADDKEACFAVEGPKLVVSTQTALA

[11] = small-molecule microarray binders of probe aXIP, primary screen, biochemical, NeuroSMM set, 635/667 nm fluorescence (AID 1119); conditions: higher = more signal, called active from +8 up or from −8 down;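 further: probe is the protein aXip251-270 applied at 1 µg/mL to compound-printed slides; binding of probe to printed compounds measured as 667 nm fluorescence plus signal to noise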
[12] = small-molecule binders of probe aNOTCH3, primary screen, biochemical, small-molecule microarray, 635/667 nm fluorescence (AID 1120); conditions: higher = more signal;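 further: probe is a biotin-tagged antibody raised against NOTCH3 rather than NOTCH3 protein; score merges spot fluorescence near 667 nm with spot signal to noise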
[13] = small-molecule binders of probe aNOTCH2, primary screen, biochemical, small-molecule microarray, 635/667 nm fluorescence (AID 1121); conditions: higher = more signal;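 further: score merges feature fluorescence read at 667 nm with its signal to noise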
[14] = target: Carbonic anhydrase 2 (Homo sapiens) (UniProt P00918); test: CAII small-molecule binders, profiling panel, biochemical, small-molecule microarray, Alexa647-labelled CAII (AID 1122); conditions: CAII-A647 binding fluorescence, higher = more signal
[15] = COS7 lysate on small-molecule microarray, probe aHis, 635 nm (AID 1123); conditions: COS7 cell lysate, fluorescence, higher = more signal;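 further: z-score combines 667nm fluorescence intensity with signal-to-noise per printed compound spot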
[16] = compound binding in COS7 lysate, probe aLAP1, primary screen, cell lysate, small-molecule microarray (AID 1124); conditions: probe aLAP1, fluorescence, higher = more signal;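 further: lysate comes from COS7 cells expressing LAP1 and is applied at 0.3 µg/mL; score merges spot fluorescence near 667 nm with signal-to-noise over triplicate slides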
Sam68 (KHDRBS1) = test: Sam68 small-molecule binders, primary screen, biochemical, small-molecule microarray, 635 nm fluorescence (AID 1125); conditions: small-molecule microarray binding, higher = more signal;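 further: score merges 667 nm channel intensity with signal to noise over triplicate slides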
[17] = system: Chordin-like protein 2 (CHRDL2); test: CHRDL2 small-molecule binders, primary screen, biochemical, small-molecule microarray, 635 nm fluorescence (AID 1126); conditions: small-molecule microarray binding, fluorescence 635 nm; higher = more signal;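 further: printed compound slides probed with Chrdl2 protein at 4 µg/mL for 1 h at 4 C; score merges 667 nm emission intensity with signal to noise over three replicate slides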
[18] = target: Concanavalin-A (Canavalia ensiformis) (UniProt P02866); test: ConA small-molecule binders, primary screen, artefact control for SMM control protein annotation, biochemical, small-molecule microarray, Alexa647 label, 635 nm (AID 1127); conditions: ConA-A647 binding fluorescence, higher = more signal;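 further: z combines 667 nm emission intensity with signal-to-noise across three replicate slides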
Chain of Concanavalin-A (Canavalia ensiformis) (P02866 whole entry, looked up): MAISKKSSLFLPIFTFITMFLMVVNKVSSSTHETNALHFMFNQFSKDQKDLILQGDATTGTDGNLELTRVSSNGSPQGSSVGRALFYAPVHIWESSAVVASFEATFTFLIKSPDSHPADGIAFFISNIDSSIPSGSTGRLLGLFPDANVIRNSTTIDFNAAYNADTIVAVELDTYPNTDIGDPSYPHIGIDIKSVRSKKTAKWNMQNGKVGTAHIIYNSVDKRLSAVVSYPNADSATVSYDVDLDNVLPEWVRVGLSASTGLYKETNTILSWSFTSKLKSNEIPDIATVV

Structure (SMILES)	composite z-score [1]	z-score [2]	composite z-score [3]	composite z-score [4]	composite z-score [5]	composite z-score [6]	composite z-score [7]	composite z-score [8]	composite z-score [9]	composite z-score [10]	composite z-score (Albumin (Bos taurus))	composite Z-score [11]	composite z-score [12]	composite z-score [13]	composite z-score [14]	composite z-score [15]	composite z-score [16]	composite z-score (Sam68 (KHDRBS1))	composite z-score [17]	composite z-score [18]
CC(C)CN1C(=O)[C@@]2(c3ccc([N+](=O)[O-])cc3)CC(=O)N(CC34CC5CC(CC(C5)C3)C4)[C@@H]2c2ccc(CO)cc21	-0.746	-1.07	-1.36	0.657	0.0047	-0.152	0.151	0.884	-1.09	0.578	0.291	-0.585 (inactive)	-0.0016	-0.189	0.411	0.0815	-0.0349	-0.772	-1.52	0.436
C=CCOC(=O)[C@H]1[C@@H]2C(=O)O[C@@H](c3ccccc3)[C@@H](c3ccccc3)N2[C@@H](c2ccc(OCCOC(=O)[C@H]3C[C@H]4C(=O)N[C@@H](Cc5ccccc5)C(=O)N4[C@H]3c3ccc(O)cc3)cc2)[C@]12C(=O)Nc1ccc(I)cc12	1.39	-1.41	0.537	0.43	0.0144	0.0169	-0.333	-0.174	0.791	0.897	-0.175	0.341 (inactive)	0.189	-0.11	0.28	1.78	0.428	1.3	1.23	1.14
COCCOC(=O)N1C(=O)[C@@]2(c3cc(C#CC4(O)CCCCCC4)ccc31)[C@H](C(N)=O)[C@H]1C(=O)O[C@H](c3ccccc3)[C@H](c3ccccc3)N1[C@@H]2c1ccc(O)cc1	1.4	-1.39	0.556	0.36	-0.471	-0.0203	-0.206	0.225	0.0793	0.74	0.21	-0.014 (inactive)	0.676	-0.0349	0.181	1.27	0.298	1.12	0.47	0.866
Cc1c(NC(=O)/C(C#N)=C/C=C/c2ccccc2[N+](=O)[O-])c(=O)n(-c2ccccc2)n1C	0.475	-2.79	0.34	0.517	0.188	-0.092	-0.292	-0.527	0.37	0.556	0.974	-0.148 (inactive)	-0.0903	-0.0234	0.643	1.11	1.04	0.708	0.704	0.761
O=C1O[C@@H](c2ccccc2)[C@@H](c2ccccc2)N2[C@@H](c3ccccc3OCCO)[C@]3(C(=O)Nc4ccc(C#CCCO)cc43)[C@@H](C(=O)Nc3nc4ccccc4s3)[C@H]12	-0.503	-2.12	1.02	1.7	0.64	-0.0572	-0.289	-0.523	0.326	1.82	0.792	0.229 (inactive)	0.302	0.0203	0.428	1.28	1.33	1.31	0.529	1.14
CC(C)C(=C=CC[C@H](O)c1ccc(OCCO)cc1)C[C@H](O)c1cc(Cl)cc(Cl)c1O	0.927	-1.57	0.437	-0.0205	0.134	-0.0125	0.191	0.205	0.413	1.44	0.584	0.32 (inactive)	0.232	-0.0533	0.542	0.644	0.147	1.26	0.243	1.07
O=C1O[C@@H](c2ccccc2)[C@@H](c2ccccc2)N2[C@@H](c3ccccc3OCCO)[C@]3(C(=O)Nc4ccc(C#CC5=CCCCC5)cc43)[C@@H](C(=O)NC[C@H](O)c3ccccc3)[C@H]12	1.35	-3.33	0.556	1.08	0.0728	0.0388	-0.0709	0.0483	0.519	1.31	0.402	-0.584 (inactive)	0.0522	-0.124	0.211	0.363	0.182	1.28	0.478	1.04
CC(C)OC(=O)CC(=O)CC(O)c1cccc(C#N)c1 (stereo not given)	1.32	-0.664	-0.0472	0.552	0.252	-0.0944	-0.16	-0.0956	1.39	0.684	0.586	0.586 (inactive)	0.178	-0.022	0.522	1.03	0.0279	1.35	-0.591	1.13
O=C1O[C@@H](c2ccccc2)[C@@H](c2ccccc2)N2[C@@H](c3ccccc3OCCO)[C@]3(C(=O)Nc4ccc(C#CCCO)cc43)[C@@H](C(=O)N3CCN(c4ncccn4)CC3)[C@H]12	1.39	-1.71	-0.0407	1.15	0.27	-0.096	-0.16	-0.332	0.744	1.23	0.717	1.37 (inactive)	0.0208	-0.0811	0.298	2.09	0.176	1.19	0.0179	1.12
O=C(CCCCCCC(=O)Nc1ccccc1)N/N=C/c1ccccc1	-0.162	-0.529	0.229	-0.507	-0.491	-0.18	0.0224	-0.216	0.255	-0.454	-0.4	0.0068 (inactive)	-0.154	-0.144	-0.251	-0.591	0.212	-0.731	0.358	-0.434
CCOC(=O)[C@@H]1[C@@H]2C(=O)N(CC)C(=O)[C@@H]2C[C@@H]1Sc1ccccc1	1.35	-1.33	0.0952	0.414	0.163	0.0357	0.131	0.266	0.706	1.27	0.663	-0.889 (inactive)	0.191	-0.0297	0.36	1.84	0.68	1.25	-0.235	0.563
